The results in this text go back to PubChem BioAssay (Tox21).

Experiment [1] is described as follows: qHTS assay to identify small molecule agonists of the farnesoid-X-receptor (FXR) signaling pathway - cell viability counter screen (AID 743218). Further: nearly all actives have a fitted effect of over 45% in size. Further: potency means the concentration at half of the fitted maximal effect. An outline of the steps:
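FXR-UAS-bla HEK 293T cells exposed to compounds for 16 h at 37C. Cytotoxicity read in the same wells by CellTiter-Glo luminescence after 30 min at room temperature, following the beta-lactamase FRET read.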
On the technique in general: In qHTS, concentration-response curves come from the screen itself.

The target of experiment [2] is Bile acid receptor (Homo sapiens) (UniProt Q96RI1). The experiment in a line: qHTS assay to identify small molecule agonists of the farnesoid-X-receptor (FXR) signaling pathway (AID 743220; active means well fitted activation curve with a large enough effect in the signal ratio in the repeat runs, not every such curve was filed as active; the % refers to the signal ratio; further: on the % scale 0 is the no-effect control and ±100 the full control effect). The procedure, abridged: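 Beta-lactamase reporter under UAS control in GeneBLAzer FXR HEK 293T cells (5000/well) measured with LiveBLAzer FRET substrate after 2 h at room temperature. Compound exposure lasted 16 h at 37C.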

The target of experiment [3] is Vitamin D3 receptor (Homo sapiens) (UniProt P11473). The experiment in a line: qHTS assay to identify small molecule agonists of the vitamin D receptor (VDR) signaling pathway (AID 743222; calls by dose curve; further: on the % scale 0 is the no-effect control and ±100 the full control effect). An outline of the steps: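 VDR-bla cells plated 4 h at 37 C, then exposed to compounds for 16 h at 37 C. Beta-lactamase reporter activity measured by fluorescence after 2 h room-temperature loading with LiveBLAzer B/G FRET substrate.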

Experiment [4] shares this target. The experiment in a line: qHTS assay to identify small molecule antagonists of the vitamin D receptor (VDR) signaling pathway (AID 743223; active means well fitted inhibition curve with a large enough effect in the signal ratio in the repeat runs, not every such curve was filed as active; the % refers to the signal ratio; further: on the % scale 0 is the no-effect control and ±100 the full control effect). An outline of the steps:
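Reporter line VDR-bla; stimulus 1alpha,25-(OH)2 vitamin D3, 3 nM final; compound co-addition, 16 h 37C/5% CO2; LiveBLAzer B/G substrate 2 h RT; fluorescence intensity.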

Experiment [5] can be described thus: qHTS assay to identify small molecule agonists of the vitamin D receptor (VDR) signaling pathway - cell viability counter screen (AID 743224). Further: nearly all actives have a fitted effect of over 50% in size. Further: potency means the concentration at half of the fitted maximal effect. The procedure, abridged: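 VDR-bla cells, 4 h after plating, exposed to compounds for 16 h at 37C; viability then read in the same wells as CellTiter-Glo luminescence after 30 min at room temperature, following the bla FRET read.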

The nature of experiment [6]: qHTS assay to identify small molecule antagonists of the vitamin D receptor (VDR) signaling pathway - cell viability counter screen (AID 743225). Further: nearly all actives have a fitted effect of over 50% in size. Further: potency means the concentration at half of the fitted maximal effect. An outline of the steps: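 Parallel cytotoxicity test: VDR-UAS-bla HEK 293T, 3 nM (final) 1-alpha,25-dihydroxyvitamin D3 with test compound, 16 h, 37C. Endpoint is CellTiter-Glo luminescence in the same wells.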
A short description of experiment [7]: qHTS assay to identify small molecule agonists of the AP-1 signaling pathway (AID 1159526; calls by dose curve; further: on the % scale 0 is the no-effect control and ±100 the full control effect).
The nature of experiment [8]: qHTS assay to identify small molecule agonists of the RXR signaling pathway - cell viability counter screen (AID 1159529). Further: nearly all actives have a fitted effect of over 50% in size. Further: potency means the concentration at half of the fitted maximal effect. An outline of the steps: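 In this parallel viability measure, GeneBLAzer RXR-alpha HEK 293T cells (2% charcoal-stripped FBS) were given a 5 hr preincubation, treated with compounds 16 hr at 37 C, and read by CellTiter-Glo luminescence.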
Experiment [9] is described as follows: qHTS assay to identify small molecule agonists of the peroxisome proliferator-activated receptor delta (PPARd) signaling pathway - cell viability counter screen (AID 743211). Further: nearly all actives have a fitted effect of over 55% in size. Further: potency means the concentration at half of the fitted maximal effect. An outline of the steps: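 qHTS cell viability: PPARd-bla HEK293H; 17 h cpd, 37C; CellTiter-Glo, luminescence at 30 min RT.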
Experiment [10] in a line: qHTS assay to identify small molecule antagonists of the peroxisome proliferator-activated receptor delta (PPARd) signaling pathway - cell viability counter screen (AID 743213). Further: nearly all actives have a fitted effect of over 50% in size. Further: potency means the concentration at half of the fitted maximal effect. The procedure, abridged:
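Same-well viability: cells pre-incubated 5 h, dosed with compound plus 300 nM L165041, kept 17 h at 37 C, FRET substrate 2 h RT, then CellTiter-Glo 30 min RT and luminescence.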

A short description of experiment [11]: qHTS assay to identify small molecule antagonists of the farnesoid-X-receptor (FXR) signaling pathway - cell viability counter screen (AID 743221; active means well fitted cell-killing curve with a large enough effect in the repeat runs, not every such curve was filed as active). The procedure, abridged: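 After a 5 h settling period, FXR-bla HEK 293T cells receive compound and chenodeoxycholic acid (50 uM final) and incubate 16 h at 37 C; CellTiter-Glo luminescence, read after 30 min at room temperature, reports cell viability.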

The nature of experiment [12]: qHTS assay to identify small molecule agonists of the AP-1 signaling pathway - cell viability counter screen (AID 1159525; calls by dose curve; further: nearly all actives have a fitted effect of over 55% in size; further: potency means the concentration at half of the fitted maximal effect). The procedure, abridged:
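AP-1-bla ME-180 cells in Opti-MEM with 0.5% dialyzed FBS, compound exposure 5 h at 37 C in 15-point titration. Viability read in the same wells as ATP content by CellTiter-Glo luminescence, normalised to tetra-n-octylammonium bromide and DMSO controls.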

Experiment [13] deals with Retinoic acid receptor RXR-alpha (Homo sapiens) (UniProt P19793). The experiment is described as follows: qHTS assay to identify small molecule agonists of the RXR signaling pathway (AID 1159527; calls by dose curve; further: on the % scale 0 is the no-effect control and ±100 the full control effect; nearly all actives have a fitted effect of over 35% in size). The procedure, abridged: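 16 hr incubation of compound-treated RXR-alpha-UAS-bla HEK 293T cells (2% charcoal-stripped FBS, 37 C) preceded a 2 hr room-temperature LiveBLAzer FRET substrate step and blue/green fluorescence measurement.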

Experiment [14] is described as follows: qHTS assay to identify small molecule antagonists of the retinoic acid receptor (RAR) signaling pathway (AID 1159552). The procedure, abridged:
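C3RL4 RARE-luc cells, overnight plating; retinol 1 uM final added right after compound; 6 hr 37 C; luciferase read at 30 min RT.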

A short description of experiment [15]: qHTS assay to identify small molecule antagonists of the retinoid acid receptor (RAR) signaling pathway - cell viability counter screen (AID 1159551). Further: on the % scale 0 is the no-effect control and ±100 the full control effect; nearly all actives have a fitted effect of over 35% in size. The procedure, abridged:
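C3RL4 RARE-luciferase cells, 1,000/well, incubated overnight, then dosed with compound plus 1 uM retinol (final). After 6 hr at 37 C, viability read by CellTiter-Glo ATP luminescence following 30 min at room temperature.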

For experiment [16], the target named is Peroxisome proliferator-activated receptor delta (Homo sapiens) (UniProt Q03181). The experiment is described as follows: qHTS assay to identify small molecule agonists of the peroxisome proliferator-activated receptor delta (PPARd) signaling pathway (AID 743212; calls by dose curve; further: on the % scale 0 is the no-effect control and ±100 the full control effect). An outline of the steps:
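GeneBLAzer UAS-bla HEK293H cells carrying a PPARδ construct were exposed to compounds at 37 °C. Beta-lactamase activity was read by FRET fluorescence after 2 h at room temperature with LiveBLAzer B/G substrate.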

For experiment [17] the target is unchanged. The experiment in a line: qHTS assay to identify small molecule antagonists of the peroxisome proliferator-activated receptor delta (PPARd) signaling pathway (AID 743215; active means well fitted inhibition curve with a large enough effect in the signal ratio in the repeat runs, not every such curve was filed as active; the % refers to the signal ratio;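 further: cells stimulated with agonist L165041 at 300 nM final during compound exposure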; further: potency means the concentration at half of the fitted maximal effect). An outline of the steps:
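PPARd-bla HEK293H cells (UAS-bla reporter) preincubated 5 h, then given compound plus 300 nM final L165041 agonist for 17 h at 37 C. Beta-lactamase activity read by LiveBLAzer B/G FRET substrate fluorescence after 2 h at room temperature.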

The target in experiment [18] is Nuclear receptor ROR-gamma (Homo sapiens) (UniProt P51449). The experiment is described as follows: qHTS assay to identify small molecule antagonists of the retinoid-related orphan receptor gamma (ROR-gamma) signaling pathway (AID 1159521). The procedure, abridged:
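Decreased RORE-driven luciferase luminescence indicates antagonism. Tet-on RORγ CHO cells received compound, then 1 uM final doxycycline 2 h later; signal read after 16 h incubation.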

Records with an inconclusive call do not appear. Values without a mark were called inactive. Activity calls are given as the source filed them. Unless noted, the call rests on the fitted dose curve; in most records, active means well fitted curve in the direction sought with a large enough effect in the repeat runs; inconclusive means weak or mixed curves; inactive means no such curve, though single readings can be large; an effect the other way counts as inactive or inconclusive.

Chain of Peroxisome proliferator-activated receptor delta (Homo sapiens) (Q03181 whole entry, looked up): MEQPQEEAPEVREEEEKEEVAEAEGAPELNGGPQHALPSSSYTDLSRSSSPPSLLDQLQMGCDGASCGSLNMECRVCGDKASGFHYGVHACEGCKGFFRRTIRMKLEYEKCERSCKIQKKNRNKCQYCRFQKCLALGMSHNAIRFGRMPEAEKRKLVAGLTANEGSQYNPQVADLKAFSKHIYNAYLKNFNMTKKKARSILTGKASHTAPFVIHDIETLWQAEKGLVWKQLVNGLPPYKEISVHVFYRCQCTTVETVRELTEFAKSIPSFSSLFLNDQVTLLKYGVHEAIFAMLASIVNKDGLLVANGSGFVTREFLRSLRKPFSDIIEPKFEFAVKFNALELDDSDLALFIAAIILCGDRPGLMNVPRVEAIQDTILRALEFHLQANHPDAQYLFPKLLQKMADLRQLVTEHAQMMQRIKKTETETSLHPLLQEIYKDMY
Chain of Retinoic acid receptor RXR-alpha (Homo sapiens) (P19793 whole entry, looked up): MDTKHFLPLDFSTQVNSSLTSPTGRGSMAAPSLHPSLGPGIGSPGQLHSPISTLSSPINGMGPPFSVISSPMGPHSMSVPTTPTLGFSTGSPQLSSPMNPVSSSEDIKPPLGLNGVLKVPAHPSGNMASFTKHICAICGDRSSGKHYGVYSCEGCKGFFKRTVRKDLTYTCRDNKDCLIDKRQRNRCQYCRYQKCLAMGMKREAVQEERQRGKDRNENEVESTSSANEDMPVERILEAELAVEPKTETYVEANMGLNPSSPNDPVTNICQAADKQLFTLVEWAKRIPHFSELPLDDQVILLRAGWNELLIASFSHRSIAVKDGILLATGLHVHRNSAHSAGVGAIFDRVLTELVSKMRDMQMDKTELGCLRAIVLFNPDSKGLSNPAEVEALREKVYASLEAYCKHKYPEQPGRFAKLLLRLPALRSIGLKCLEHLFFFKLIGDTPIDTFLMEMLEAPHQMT
Chain of Vitamin D3 receptor (Homo sapiens) (P11473 whole entry, looked up): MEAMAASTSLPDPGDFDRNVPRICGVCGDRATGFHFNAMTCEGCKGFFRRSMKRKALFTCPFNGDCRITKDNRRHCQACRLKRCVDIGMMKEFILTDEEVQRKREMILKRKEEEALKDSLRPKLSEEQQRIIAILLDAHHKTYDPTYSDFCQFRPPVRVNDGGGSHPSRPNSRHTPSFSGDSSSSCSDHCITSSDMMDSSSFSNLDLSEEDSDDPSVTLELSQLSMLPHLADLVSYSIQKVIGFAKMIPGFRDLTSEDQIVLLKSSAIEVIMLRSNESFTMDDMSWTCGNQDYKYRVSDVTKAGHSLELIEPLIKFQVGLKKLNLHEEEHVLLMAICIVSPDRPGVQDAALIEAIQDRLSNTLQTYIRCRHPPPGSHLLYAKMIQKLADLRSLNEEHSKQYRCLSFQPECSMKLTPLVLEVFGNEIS
Chain of Bile acid receptor (Homo sapiens) (Q96RI1 whole entry, looked up): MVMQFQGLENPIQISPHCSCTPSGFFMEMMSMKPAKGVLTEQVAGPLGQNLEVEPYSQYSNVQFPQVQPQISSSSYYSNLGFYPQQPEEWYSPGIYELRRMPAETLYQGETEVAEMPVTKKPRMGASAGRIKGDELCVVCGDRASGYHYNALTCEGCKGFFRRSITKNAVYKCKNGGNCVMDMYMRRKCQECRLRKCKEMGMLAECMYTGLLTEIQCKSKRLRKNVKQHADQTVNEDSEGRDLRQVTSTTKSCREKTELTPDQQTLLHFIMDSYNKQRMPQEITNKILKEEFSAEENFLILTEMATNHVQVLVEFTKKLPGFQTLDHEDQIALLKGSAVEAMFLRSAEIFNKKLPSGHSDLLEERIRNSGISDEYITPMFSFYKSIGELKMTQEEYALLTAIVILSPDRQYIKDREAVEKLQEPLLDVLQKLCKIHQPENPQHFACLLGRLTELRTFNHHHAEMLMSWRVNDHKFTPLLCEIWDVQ

`S=C1NC=NC2N=CNC12` (stereo not drawn): the Potency in [1] is 11 µM (active); in experiment [5] it was 3.09 µM (active); in [6], 7.77 µM (active); in [8] it was 6.92 µM (active). Also, the result in experiment [2] and in [3] was inactive. The Potency result in experiment [4] and in experiment [7] was “inactive” throughout.

In the case of `CC(Cc1ccc(O)c(O)c1)C(C)Cc1ccc(O)c(O)c1` (stereo not drawn), the Potency result in experiment [9], in experiment [10], in experiment [1], in [11], in experiment [5] and in [6] was “inactive” in each case. Further, the Potency entry in experiment [12], in [13] and in experiment [14] was “inactive” in each case. Besides, the outcome in experiment [2] and in [3] was inactive.

Consider `CCCCC/C=C\C=C\C(=O)OCC`, for which the call in [2] and in experiment [3] was inactive. The Potency in experiment [5] was 40.5 µM (active); in [8] it was 45.5 µM (active). Further, the Potency entry in [6] and in experiment [15] was “inactive” in each case.

For `CCC(C)(C)c1ccc(CC(C)CN2C[C@@H](C)O[C@@H](C)C2)cc1` (stereo partly drawn), the Potency in experiment [9] is 26.6 µM (active); in experiment [8] it was 12 µM (active). The molecule was classed as inactive in [16] and in [3]. Moreover, the Potency entry in experiment [10], in experiment [17], in experiment [1], in experiment [11], in [4] and in experiment [18] was “inactive” in each case. The Potency entry in experiment [14] was “inactive”.

`O=C(O)C[C@H](O)C[C@H](O)/C=C/c1c(C2CC2)nc2ccccc2c1-c1ccc(F)cc1`: the figures for the activation in experiment [7] and in [13] were 4.12% [at 15.8 µM] and -9.56% [at 15.8 µM], respectively. Besides, in experiment [15], the activity change, negative = cytotoxicity is 1.42% [at 19 µM].

As for `c1ccc(-c2ccc(C(c3ccccc3)n3ccnc3)cc2)cc1` (stereo not drawn), the Potency in [9] was 29.8 µM (active); in [17], 26.6 µM (active). Also, the result in [16] and in experiment [3] was inactive. Also, the Potency result in experiment [4], in experiment [6], in experiment [12], in [8], in [15] and in [14] was “inactive” in each case.

`Cc1cccc(C)c1C`: the Potency entry in [12], in experiment [7], in experiment [13], in [8] and in experiment [15] was “inactive” in each case.

Consider `O=C(Cl)c1ccc(Cl)cc1Cl`, for which the Potency entry in experiment [12], in experiment [7], in experiment [13], in [8], in experiment [15] and in [14] was “inactive” each time.

As for `C1CCSC1`, the Potency entry in [12], in experiment [7], in experiment [13], in experiment [8], in [15] and in experiment [14] was “inactive” throughout.

With `CCOc1ccc([N+](=O)[O-])cc1`, the Potency in [9] is 49.7 µM (active); in [10], 44.3 µM (active); in experiment [5], 49.7 µM (active); in [6] it was 22.2 µM (active); in experiment [12], 49.7 µM (active); in experiment [8], 49.7 µM (active). Also, the Potency entry in experiment [14] is “inactive”.

As to `CCCCCc1ccc(O)cc1`, the Potency result in [15] and in [14] was “inactive” in each case.

Turning to `CCNc1nc(NC(C)(C)C)nc(OC)n1`, the Potency result in experiment [7], in [13], in experiment [8], in experiment [15] and in experiment [14] was “inactive” in each case.

For `CC(CC(C)(C)C)CC(C)(C)CC(C)(C)C` (stereo not drawn), the Potency entry in experiment [7], in experiment [8] and in [15] was “inactive” throughout.
